Screening results from PubChem BioAssay.
Compounds with a hit are over-represented: about 2.3% of the library has one in this group of screens.
Gli-Sufu antag: Gli-Sufu pathway antagonism; inhibition, % at 5 µM; 340,000 compounds, 0.74% hits; AID 588413; Sufu-KO-LIGHT fibroblasts, Gli luciferase reporter luminescence;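 active means inhibition above about 55%, limit read from the data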;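 further: 0% = DMSO-treated cells and 100% = wells with medium but no cells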
Shn3 inh set2: reduces Shn3 3'UTR luciferase signal in osteoblasts | inhibition, % at 12.5 µM | AID 588674 | 360,000 compounds, 0.52% hits | Clone20 osteoblast Shn3 3'UTR firefly luciferase, 24 h;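 active means mean inhibition of at least 75% with every replicate also reaching 75%; inconclusive means mean inhibition at least 75% but some replicate below; inactive means mean inhibition below 75%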;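 further: 0% = median of neutral control wells and 100% = pilot-screen positive control compound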
697 NFkB inh: lowers PMA/ionomycin-induced NF-kB signal in 697 B cells | 697 B-cell NF-kB luciferase reporter, 16 h | inhibition, % at 4 µM | 330,000 compounds, 0.33% hits; in the data active means inhibition above about 35%
aSyn 5UTR inh: 5' untranslated region of α-synuclein, MLPCN primary screen; alpha-synuclein 5'UTR reporter, inhibitor activity; inhibition, % (tested at 7.5 µM); 300,000 compounds, 0.82% hits; AID 1813; in the data active means inhibition above about 60%; inconclusive means no clear call, values can overlap the other calls;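 further: H4 neuroglioblastoma cells stably carrying SNCA 5'UTR luciferase fusion; 0% = DMSO wells and 100% = positive control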
TAG inh: triacylglycerol accumulation inhibition | H9c2 cells, Nile Red lipid (TAG) fluorescence; cells loaded with 200 µM oleic acid | inhibition, % at 12.5 µM | 230,000 compounds, 0.66% hits | AID 651582;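 active means pattern-corrected inhibition of lipid staining of at least 50% with the nuclear-stain viability signal not falling by more than 50%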;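 further: 0% = DMSO wells and 100% = triacsin C control wells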
Jurkat NFkB inh: inhibitors of the PMA/ionomycin-induced NF-kB reporter in Jurkat cells | PMA/ionomycin-induced NF-kB luciferase reporter, luminescence | inhibition, % at 4 µM | 330,000 compounds, 0.53% hits | AID 435003; in the data active means inhibition above about 50%
Gli-Sufu confirm: confirmation of Gli-SUFU pathway antagonists; shares compounds with Gli-Sufu antag; AID 602428; Sufu-KO-LIGHT cells, Gli luciferase reporter, luminescence; 2,500 compounds, 40% hits; inhibition, % at 5 µM;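 active means mean inhibition at 5 µM reaching about 45%, limit read from the data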;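 further: plate controls were DMSO-treated cells for no effect and wells lacking cells for full effect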
Gli cytotox: cytotoxic in Gli-SUFU antagonist counter-screen; shares compounds with Gli-Sufu antag; Sufu-KO-LIGHT cells cytotoxicity, ATP luminescence; cytotoxicity, % at 5 µM; 2,500 compounds, 32% hits;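 active means mean cytotoxicity at 5 µM above about 25%, limit read from the data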;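 further: cells exposed to compound overnight for roughly 16 to 18 hours; plate controls were DMSO wells with cells for no effect and medium without cells for full effect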
Wnt3a cs: Wnt3a reporter inhibition counter-screen; shares compounds with Gli-Sufu antag; Wnt-LIGHT cells, Wnt3a-driven luciferase reporter, luminescence; inhibition, % at 6.25 µM; 2,500 compounds, 20% hits;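 active means mean inhibition above about 25%, limit read from the data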
An asterisk follows results filed as active; ? = inconclusive; / = no result shown.

SMILES	Gli-Sufu antag	Shn3 inh set2	697 NFkB inh	aSyn 5UTR inh	TAG inh	Jurkat NFkB inh	Gli-Sufu confirm	Gli cytotox	Wnt3a cs
Cc1ccccc1NC1=NC(C)(C)N=C(N)N1	-5.1	0.2	11.8	6.3	-1.1	-4.7	/	/	/
CCN(CC)C(=O)c1ccccc1NC(=O)c1ccccc1SC	1.4	-6.2	8.8	-13.0	/	-3.9	/	/	/
O=C(Nc1ccccc1C(=O)NCc1ccco1)Nc1cccc2ccccc12	14.9	8.7	1.2	-35.3	21.3	8.1	/	/	/
O=C(Cn1ccc(C(F)(F)F)n1)N/N=C/c1ccc2c(c1)OCO2	58.5*	-19.9	-16.2	-33.3	-6.9	-32.4	9.2	21.3	-67.9
CCn1c(N)c(C(=O)NC2CCCCC2)sc1=S	-2.8	-1.6	7.7	13.2	/	-4.8	/	/	/
CN(C)c1ncnc2c1ccn2C1OC(CO)C(O)C1O (stereo not drawn)	61.8*	88.1*	/	/	32.0	/	68.0*	47.5*	40.3*
CC(=O)Nc1ccc(SCC(=O)c2cc(C)n(-c3ccccc3)c2C)cc1	51.4	-7.1	-90.0	17.3	/	-27.2	70.2*	6.2	77.4*
Cc1cc(C(N)=O)c2ccccc2n1	-4.5	-5.7	-7.4	2.5	/	-8.4	/	/	/
Cc1ccc(S(=O)(=O)N2[C@H](c3ccc(Cl)cc3)CC(=O)[C@@H]3CN(S(=O)(=O)c4ccccc4C)[C@H](c4ccc(Cl)cc4)C[C@@H]32)cc1	/	63.5	/	/	/	/	/	/	/
CC(C)[C@H](NC(=O)N1CC(=O)Nc2ccccc21)C(=O)Nc1nccs1	-15.2	-17.3	-9.4	12.3	/	10.6	/	/	/
CC1(C)CC(=O)N(c2ccc(Cl)cc2Cl)C(=O)C1	68.5*	-18.7	16.5	4.2	/	15.2	7.0	4.5	-11.8
CC1(C)CC(N2CCCC2)=CC(=[N+]2CCCCC2)C1	82.0*	64.4	32.8	-56.3	/	36.4	84.9*	32.6*	41.6*
CCN(CC)c1nc(-c2ccccn2)nc(-c2ccccc2)c1C#N	62.9*	65.3	8.9	35.3	/	4.3	25.0	12.0	10.2
O=C(Nc1cc(Sc2ccccn2)cc([N+](=O)[O-])c1)c1ccc(Cl)cc1	53.1	78.8	-42.3	-37.5	-4.8	21.5	19.5	9.9	-57.7
CCN(CC)S(=O)(=O)c1cccc(NC(=O)CNc2cccc(S(=O)(=O)N3CCOCC3)c2)c1	63.2*	88.1*	29.0	7.5	-10.2	49.4	68.8*	25.1*	28.8*
CC(C)Sc1nc(-c2ccccc2)cc(=O)[nH]1	69.0*	-13.9	10.9	13.0	2.2	18.0	22.1	3.7	3.2
CC(c1ccc(F)cc1)n1cc(C(=O)NCCN(C)C)nn1 (stereo not drawn)	56.7*	-11.4	-34.9	-3.9	-19.9	-30.7	29.3	21.1	6.4
NNC(=O)CN1C(=O)Nc2ccc(Cl)cc2C1c1ccccc1 (stereo not drawn)	8.6	4.1	18.7	-15.0	/	-0.3	/	/	/
Cc1ccc(-c2cc(-c3ccccc3)no2)c(O)c1	-65.8	-12.0	/	-15.8	-8.5	/	/	/	/
COc1cc(OC)c2c(-c3cccc(-c4ccc(C(C)=O)cc4)c3)cc(=O)oc2c1	12.4	-4.5	-36.5	/	17.2	/	/	/	/
O=C(Nc1nc2n(n1)C(c1ccccc1)C=C(c1ccccc1)N2)c1ccco1 (stereo not drawn)	-5.3	4.3	23.8	14.7	/	9.4	/	/	/
Cc1ccc(C)c(CN2C(=O)COc3ccc(C(=O)c4ccccc4C(=O)O)cc32)c1	52.8	-13.2	-5.1	16.9	-0.8	-0.6	19.9	5.2	-7.0
COc1ccc(NC(=O)/C=C/c2ccccc2)cn1	-77.0	-123.1	-8.4	-116.1	/	-98.9	/	/	/
Cc1ccc(NC(=O)Cn2nc(-c3ccccc3Cl)ccc2=O)c(Br)c1	56.7*	-1.2	-6.7	2.7	-41.6	1.6	13.5	19.6	-7.2
COc1ccc(COC(=O)c2cccc(S(=O)(=O)N3CCN(C(C)=O)CC3)c2)cc1	2.4	-17.6	-9.0	-8.9	-6.8	9.5	/	/	/
SMILES	Gli-Sufu antag	Shn3 inh set2	697 NFkB inh	aSyn 5UTR inh	TAG inh	Jurkat NFkB inh	Gli-Sufu confirm	Gli cytotox	Wnt3a cs
O=C(O)c1ccc(N2C(=O)CC(SC(=Nc3ccccc3)Nc3ccccc3)C2=O)cc1 (stereo not drawn)	1.3	-21.9	14.9	-0.2	/	14.9	/	/	/
CCO[C@H]1OC(C(=O)N2CCOCC2)=C[C@@H](C2CC2)[C@@H]1CCCO	98.7*	6.4	-7.0	12.7	-2.7	9.4	25.6	-5.5	0.0
CCOCc1nnc(NC(=O)C2CCN(C(=O)c3ccco3)CC2)s1	-6.6	-2.3	-9.6	-0.3	/	-1.5	/	/	/
COC(=O)/C(=N\Nc1ccc(Cl)cc1)Sc1nnc(-c2ccc(OC)cc2)n1C	80.3*	4.4	5.8	9.1	/	-0.1	15.2	23.8	-15.8
O=C(CCCC(=O)NCCc1ccccc1)NCCc1ccccc1	-4.1	-44.3	21.4	-7.7	-3.2	-5.5	/	/	/
Cc1ccccc1NC(=O)c1ccc(CSc2ncccn2)cc1	-18.5	-6.9	8.0	-82.5	/	-4.4	/	/	/
COc1ccccc1N1CCN(CC(O)c2c(C)[nH]c3ccccc23)CC1 (stereo not drawn)	61.3*	7.0	16.1	9.4	/	-3.6	20.1	21.4	-28.8
CCCCNC(=O)c1cn(CC)c2ccc(S(=O)(=O)N3CCCCCC3)cc2c1=O	52.0	13.1	16.3	4.3	/	23.2	19.3	40.1*	-28.4
Nc1ccc(C(=O)N/N=C\c2cc(N=Nc3cccc4ccccc34)ccc2O)cc1	66.6*	89.1*	-56.8	50.4	56.4*	7.1	65.5*	40.5*	58.7*
Cc1nn(-c2ccccc2)c(N)c1N=Nc1cccnc1	-57.4	-77.3	-73.7	-47.8	11.9	-44.6	/	/	/
CC1CCc2nc(NC(=O)Cc3cccs3)sc2C1 (stereo not drawn)	-78.5	-68.1	-101.1	-160.1	10.8	-104.8	/	/	/
COc1cccc(CN(C)CC2CCCN(CCc3ccccc3C)C2)c1 (stereo not drawn)	60.6*	4.4	4.1	-9.1	15.2	-7.1	18.4	3.0	-16.7
COc1ccc(NC(=O)CC2C(=O)NCCN2C(=O)c2ccc(N(C)C)cc2)cc1 (stereo not drawn)	1.5	/	19.4	-12.1	-7.3	-2.9	/	/	/
CSc1ccccc1C(=O)N1CCC2(CC1)CC(=O)c1ccccc1O2	6.2	13.4	-10.5	24.9	-1.1	18.8	/	/	/
CCOC(CN=c1nc(N(C)C)ss1)OCC	84.3*	-1.1	/	/	15.5	/	61.6*	30.4*	12.4
